# From PMC5540273 (PLoS ONE, 2017)
# Where “and” joins values, the source holds several entries; their conditions need not be identical. Equal entries are not always repeated. Where two headings read alike, the source gives them in different places.
# Legend:
# MYLK4 = conditions: concentration: 1 μM, replicates: in singlicate, n = 1
# MYLK = conditions: concentration: 1 μM, replicates: in singlicate, n = 1
# MYO3A = conditions: concentration: 1 μM, replicates: in singlicate, n = 1
# MYO3B = conditions: concentration: 1 μM, replicates: in singlicate; n = 1
# NDR1 = test system: T1, NDR1; conditions: concentration: 1 μM, replicates: in singlicate, n = 1
# T1 construct: gene STK38
# NDR2 = conditions: concentration: 1 μM, replicates: in singlicate, n = 1
# NEK10 = conditions: concentration: 1 μM, replicates: in singlicate; n = 1
# NEK11 = conditions: concentration: 1 μM, replicates: in singlicate, n = 1
# NEK1 = conditions: concentration: 1 μM, replicates: in singlicate; n = 1
# NEK2 = conditions: concentration: 1 μM, replicates: in singlicate, n = 1
# 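Further: KINOMEscan kinase panel screen.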
Compound,%Inh (MYLK4),%Inh (MYLK),%Inh (MYO3A),%Inh (MYO3B),%Inh (NDR1),%Inh (NDR2),%Inh (NEK10),%Inh (NEK11),%Inh (NEK1),%Inh (NEK2),%Inh (MYLK4; 1 µM),%Inh (MYLK; 1 µM),%Inh (MYO3A; 1 µM),%Inh (NDR1; 1 µM),%Inh (NDR2; 1 µM),%Inh (NEK11; 1 µM),%Inh (NEK2; 1 µM)
Nc1nc(-c2cccnc2)c(-c2ccnc3ccccc23)s1 [GW684083],83%,15%,0%,0%,0%,11%,77%,27%,0%,13%,–,–,–,–,–,–,–
Cl.c1ccc(Cn2ncc3cc(Nc4ncnc5ccccc45)ccc32)cc1 [GW273749],37%,8%,14%,0%,12%,0%,0%,0%,0%,5%,–,–,–,–,–,–,–
Fc1cccc(COc2ccc(Nc3ncnc4sc(-c5ccc[nH]5)cc34)cc2Cl)c1 [GW707818],13%,13%,17%,0%,23%,17%,4%,24%,0%,15%,–,–,–,–,–,–,–
COc1ccc(-c2nc3n(c2-c2ccncc2)CCC3)cc1 [SKF-104493],–,–,–,0%,–,–,0%,–,0%,–,0% and 12%,14% and 8%,7% and 25%,22% and 13%,16% and 10%,42% and 13%,0% and 4%
Cl.c1ccc(Cn2ccc3cc(Nc4ncnc5ccccc45)ccc32)cc1 [GW275568],26%,21%,16%,0%,32%,1%,29%,0%,0%,14%,–,–,–,–,–,–,–
Fc1ccc(Nc2nccc(-c3c(-c4ccc(Cl)cc4)nn4ncccc34)n2)cc1F [GW829058],0%,38%,15%,21%,24%,28%,19%,25%,17%,16%,–,–,–,–,–,–,–
COc1ccc(Nc2nccc(N3CCC(NC(=O)c4cccc(NC(C)=O)c4)C3)n2)cc1 (stereo not shown) [GSK1379732],6%,29%,37%,0%,15%,10%,24%,48%,6%,6%,–,–,–,–,–,–,–
Cc1ccc(NC(=O)c2cccc(C#N)c2)cc1-c1ccc(C(=O)Nc2ccncc2)cc1 [GSK1398463],7%,14%,0%,0%,0%,0%,1%,0%,27%,28%,–,–,–,–,–,–,–
Fc1cccc(COc2ccc(Nc3ncnc4nn5ccccc5c34)cc2Cl)c1 [GW689066],0%,0%,18%,0%,55%,0%,0%,11%,0%,0%,–,–,–,–,–,–,–
CCCc1ccc(S(=O)(=O)NC2CCN(c3ccnc(Nc4ccc(OC)cc4)n3)C2)cc1 (stereo not shown) [GSK1379737],0%,30%,15%,0%,0%,0%,21%,27%,0%,0%,–,–,–,–,–,–,–
Cc1ccc(O)cc1Nc1cc(C(F)(F)F)nc2ccc(-c3ccncc3)cc12 [GW630823],0%,6%,6%,0%,0%,6%,0%,0%,0%,2%,–,–,–,–,–,–,–
Cl.Cn1ccc(-c2cccc(Nc3ccnc4cc(-c5nccs5)ccc34)c2)n1 [GW525701],0%,7%,43%,0%,19%,0%,4%,15%,0%,0%,–,–,–,–,–,–,–
Oc1ccc2ncnc(Nc3ccc(OCc4ccccc4)cc3)c2c1 [GI262866],3%,0%,0%,0%,0%,0%,0%,0%,0%,0%,–,–,–,–,–,–,–
CS(=O)(=O)CCNCc1ccc(-c2ccc3ncnc(Nc4ccc(OCc5ccccc5)c(Cl)c4)c3c2)o1.Cl [GW574783],2%,7%,0%,0%,0%,0%,23%,26%,0%,0%,–,–,–,–,–,–,–
CNc1nccc(-c2c(-c3ccc(F)cc3)ncn2C2CCN(C)CC2)n1 [SB-222903],0%,0%,0%,19%,33%,17%,0%,0%,0%,0%,–,–,–,–,–,–,–
COC(=O)c1c(-c2ccccc2)c2cc(Cl)ccc2c(=O)n1Cc1ccc(S(C)(=O)=O)cc1,5%,34%,0%,0%,0%,0%,13%,0%,0%,83%,–,–,–,–,–,–,–
CS(=O)(=O)CCNCc1nc(-c2ccc3ncnc(Nc4ccc(OCc5cccc(F)c5)c(Cl)c4)c3c2)cs1.Cl [GW583340],4%,1%,34%,0%,0%,15%,0%,0%,0%,16%,–,–,–,–,–,–,–

Compound,%Inh (MYLK4),%Inh (MYLK),%Inh (MYO3A),%Inh (MYO3B),%Inh (NDR1),%Inh (NDR2),%Inh (NEK10),%Inh (NEK11),%Inh (NEK1),%Inh (NEK2),%Inh (MYLK4; 1 µM),%Inh (MYLK; 1 µM),%Inh (MYO3A; 1 µM),%Inh (NDR1; 1 µM),%Inh (NDR2; 1 µM),%Inh (NEK11; 1 µM),%Inh (NEK2; 1 µM)
CC(C)(C)c1ccc(-n2cnc3c(N)ncnc32)cc1 [SKF-97263],3%,8%,1%,8%,0%,0%,0%,0%,0%,0%,–,–,–,–,–,–,–
Fc1cccc(COc2ccc(Nc3ncnc4cc[nH]c34)cc2Cl)c1,8%,10%,4%,29%,24%,8%,0%,0%,0%,12%,–,–,–,–,–,–,–
Cc1cccc(-c2nc(Nc3ccc4[nH]nnc4c3)c3ccccc3n2)n1 [GW867587],1%,0%,0%,0%,0%,6%,0%,0%,0%,0%,–,–,–,–,–,–,–
O=C(c1ccc(-c2cc(-c3c[nH]nc3-c3ccccn3)ccn2)cc1)N1CCCC1 [GW792479],4%,31%,9%,16%,21%,3%,18%,0%,0%,3%,–,–,–,–,–,–,–
O=c1cc(N2CCOCC2)nc2n(Cc3cccc(Cl)c3)ccn12 [GSK2296823],0%,61%,0%,0%,8%,0%,0%,0%,0%,10%,–,–,–,–,–,–,–
C[C@@H]1CCN(C(=O)CO)C[C@@H]1N(C)c1ncnc2[nH]ccc12,0%,3%,0%,0%,6%,14%,48%,0%,0%,0%,–,–,–,–,–,–,–
COc1cc2ncnc(Nc3ccc(OCc4ccccc4Br)c(Cl)c3)c2cc1OC.Cl [GI261590],0%,10%,38%,0%,0%,0%,25%,0%,0%,0%,–,–,–,–,–,–,–
CCn1c(-c2ccncc2)nc2cnccc21 [SB-735216],0%,24%,19%,0%,28%,0%,0%,51%,0%,8%,–,–,–,–,–,–,–
CC(C)(C)OC(=O)NC1CCCN(c2cc(-c3ccc4c(N)n[nH]c4c3)nc(N)n2)C1 (stereo not shown) [GSK2286096],0%,0%,0%,0%,21%,0%,0%,0%,0%,7%,–,–,–,–,–,–,–
C[C@H]1CC[C@@H](C(=O)Nc2ccccc2)CN1c1cc(-c2ccc3c(N)n[nH]c3c2)nc(N)n1 [GSK2283293],0%,40%,7%,0%,13%,0%,0%,0%,0%,0%,–,–,–,–,–,–,–
OCCOCCn1ccc2ncnc(Nc3ccc(Oc4cccc(Cl)c4)c(Cl)c3)c21,0%,0%,0%,0%,30%,0%,0%,0%,0%,0%,–,–,–,–,–,–,–
NC(=O)c1sc(-n2cnc3ccccc32)cc1OCc1ccccc1F [GSK1024306],6%,2%,3%,0%,0%,11%,22%,32%,0%,0%,–,–,–,–,–,–,–
FC(F)(F)c1cc(Nc2nccc(-c3c(-c4ccc(Cl)cc4)nn4ncccc34)n2)ccc1Cl [GW829351],1%,0%,0%,0%,16%,0%,0%,0%,0%,0%,–,–,–,–,–,–,–
COc1ccc(-c2oc3ncnc(N)c3c2-c2ccc(OC)cc2)cc1 [SB-589132],9%,18%,25%,0%,15%,37%,49%,45%,9%,5%,–,–,–,–,–,–,–
Fc1ccc(-c2ncn(CCCNCc3ccccc3)c2-c2ccncc2)cc1,0%,13%,7%,22%,0%,19%,34%,19%,0%,0%,–,–,–,–,–,–,–
FC(F)(F)c1ccc(-c2cc(-c3c[nH]nc3-c3ccccn3)ccn2)cc1 [GW599550],1%,21%,27%,0%,22%,9%,17%,24%,9%,1%,–,–,–,–,–,–,–
CSc1nn2c(=O)cc(N3CCOCC3)nc2n1Cc1cccc(Cl)c1Cl [GSK2347225],4%,12%,0%,0%,23%,0%,29%,0%,0%,0%,–,–,–,–,–,–,–
